From the supplement of paper PMC10849652
Of roughly 8,800 targets only a part is listed; those with a hit were picked by preference. About 0.5% of all pairs of compound and target were hits.

Experiments:
Assay in all cases: log2 fold change, soluble protein after heating vs DMSO (PISA); higher = thermal stabilisation; K562 lysate, 10 uM; active = over 0.2 and 3.5 SD of the protein, either way, in both replicates (recomputed)
[1] = compound: C#Cc1cccc(Nc2ncnc3cc(OCCOC)c(OCCOC)cc23)c1 [erlotinib]
How it was run: (§1)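 Dounce homogenisation of K562 pellets in PBS pH 7.4 with 1 mM MgCl2 produced a crude extract, used at 1 mg/mL protein. Exposure to 10 μM compound lasted 30 min, and aliquots were then heated for 3 min across 48°C-58°C, pooled and brought to 0.5% NP-40 at 4°C. The supernatant after 21,000xg for 90 min was quantified by TMTpro 16plex LC-MS/MS with channel sums equalised. Duplicate values are given as log-two fold change in thermal stability relative to solvent controls.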

[2] = compound: C/C(=N\NC(=O)C1=CC(=CC=C1)S(=O)(=O)N2CCOCC2)/C3=C(C=CC(=C3)Cl)O
How it was run: as §1

[3] = compound: C1=CC(=CC=C1C2=NC3=C(N2)C=C(C=C3)C(=O)N)OC4=CC=C(C=C4)Cl
How it was run: as §1

[4] = compound: C1=CC2=C(C=CC(=C2)/C=C\3/C(=O)NC(=NCC4=CC=CS4)S3)N=C1
How it was run: as §1

[5] = compound: C1=CC2=NC=CN=C2C=C1/C=C/3\C(=O)NC(=O)S3
How it was run: as §1

[6] = compound: C1=CC=C(C=C1)C2=NC(=C(N2)C3=CC=NC=C3)C4=CC(=C(C=C4)Cl)O
How it was run: as §1

[7] = compound: C1=CC=C2C(=C1)C3=NNC4=CC=CC(=C43)C2=O
How it was run: as §1

[8] = compound: C1CCN(C1)C(=O)NC2=CC=CC(=C2)NC3=NC=C(C(=N3)NCCC4=CN=CN4)Br
How it was run: as §1

[9] = compound: C1CN(CCC1(CC2=CC=C(C=C2)Cl)N)C3=NC=NC4=C3C=CN4
How it was run: as §1

[10] = compound: C1COCCN1CCN2C3=CC=CC=C3N=C2NC(=O)C4=CC(=CC=C4)[N+](=O)[O-] [IRAK-1-4 Inhibitor I]
How it was run: as §1

[11] = compound: C=CC(=O)N1CCC[C@@H](n2nc(-c3ccc(Oc4ccccc4)cc3)c3c(N)ncnc32)C1 [ibrutinib]
How it was run: as §1

[12] = compound: CC(C)(C)Cn1c(N)nc2ccc(-c3[nH]c(C(C)(C)C)nc3-c3ccc(F)cc3)nc21 [ralimetinib]
How it was run: as §1

[13] = compound: CC(C)(O)CC(=O)NCCn1ccc2ncnc(Nc3ccc(Oc4cccc(C(F)(F)F)c4)c(Cl)c3)c21
How it was run: as §1

[14] = compound: CC(C)C1=C2N=C(C=C(N2N=C1)NCC3=CC=CC=C3)NCCCCCCN
How it was run: as §1

[15] = compound: CC1=C(C2=C(C=C1)C(=O)C3=CC=CC=C3N2CCCN)C
How it was run: as §1

[16] = compound: CC1=C(C=C(C=C1)NC(=O)C2=CC(=CC=C2)C(C)(C)C#N)NC3=CC4=C(C=C3)N=CN(C4=O)C
How it was run: as §1

[17] = compound: CC1=C(C=C(C=C1)NC(=O)C2=CC(=CC=C2)N(C)C)NC(=O)C3=CC=C(C=C3)O
How it was run: as §1

[18] = compound: CC(=O)c1cnc2ccc(-c3cc(Cl)c(O)c(Cl)c3)nc2c1N[C@H]1CC[C@H](CN(C)C)CC1
How it was run: as §1

[19] = compound: CC1=C(C(CC(=O)N1)C2=CC=C(C=C2)C(F)(F)F)C(=O)NC3=C(C=C4C(=C3)C=NN4)F
How it was run: as §1

[20] = compound: CC1=CC=C(C=C1)SC2=C3C=C(SC3=CN=C2)C(=O)N
How it was run: as §1

Measured: log2 fold change

CCP110 (UniProt O43303)
Sequence of UniProt O43303 (O43303 whole entry, looked up): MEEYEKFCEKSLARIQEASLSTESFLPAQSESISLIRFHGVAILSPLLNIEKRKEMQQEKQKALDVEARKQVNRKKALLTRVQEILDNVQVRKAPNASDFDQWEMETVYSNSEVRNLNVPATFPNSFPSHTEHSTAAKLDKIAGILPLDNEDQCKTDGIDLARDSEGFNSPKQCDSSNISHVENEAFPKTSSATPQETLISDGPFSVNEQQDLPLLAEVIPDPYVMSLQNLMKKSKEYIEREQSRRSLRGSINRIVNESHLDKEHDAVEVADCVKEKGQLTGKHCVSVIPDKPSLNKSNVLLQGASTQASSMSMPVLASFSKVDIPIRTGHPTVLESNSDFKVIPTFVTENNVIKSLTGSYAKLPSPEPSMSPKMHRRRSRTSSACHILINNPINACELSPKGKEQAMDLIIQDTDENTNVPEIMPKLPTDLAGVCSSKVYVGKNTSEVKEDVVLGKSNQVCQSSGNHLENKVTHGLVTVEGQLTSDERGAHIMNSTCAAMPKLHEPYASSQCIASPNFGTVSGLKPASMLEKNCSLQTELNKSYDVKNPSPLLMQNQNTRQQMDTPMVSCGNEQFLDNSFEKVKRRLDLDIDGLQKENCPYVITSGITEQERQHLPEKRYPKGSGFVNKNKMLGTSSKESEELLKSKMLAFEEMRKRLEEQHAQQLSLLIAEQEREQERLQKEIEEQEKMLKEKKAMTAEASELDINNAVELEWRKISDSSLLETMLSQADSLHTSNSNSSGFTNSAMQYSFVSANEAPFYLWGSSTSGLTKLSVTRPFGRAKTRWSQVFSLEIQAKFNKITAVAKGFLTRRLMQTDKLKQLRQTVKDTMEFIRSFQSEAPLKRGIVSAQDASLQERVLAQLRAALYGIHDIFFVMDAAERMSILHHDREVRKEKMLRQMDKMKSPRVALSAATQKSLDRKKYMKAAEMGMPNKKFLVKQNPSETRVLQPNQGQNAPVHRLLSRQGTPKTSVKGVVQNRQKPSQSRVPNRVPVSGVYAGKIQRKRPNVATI
active: [2] -0.436
inactive: [1] 0.081 | [3] 0.046 | [4] -0.022 | [5] 0.03 | [6] -0.088 | [7] -0.047 | [8] -0.051 | [9] 0.051 | [10] 0.075 | [11] -0.008 | [12] 0.082 | [13] 0.001 | [14] 0.054 | [15] -0.186 | [16] 0.01 | [17] 0.113

CBX5 (UniProt P45973)
Sequence of UniProt P45973 (P45973 whole entry, looked up): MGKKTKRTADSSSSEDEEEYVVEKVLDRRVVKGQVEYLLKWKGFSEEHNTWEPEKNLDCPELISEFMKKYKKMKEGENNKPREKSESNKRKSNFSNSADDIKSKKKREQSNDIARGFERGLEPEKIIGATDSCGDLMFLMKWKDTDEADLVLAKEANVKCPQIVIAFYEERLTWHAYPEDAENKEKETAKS
inactive: [1] -0.012 | [2] 0.009 | [3] 0.013 | [4] -0.001 | [5] 0.011 | [6] 0.011 | [7] 0.026 | [8] -0.007 | [9] 0.02 | [10] 0.007 | [11] -0.047 | [18] -0.007 | [12] -0.024 | [13] -0.087 | [14] -0.02 | [19] -0.088 | [15] -0.02 | [16] 0.028 | [17] 0.007 | [20] -0.033

C8orf88 (UniProt P0DMB2)
Sequence of UniProt P0DMB2 (P0DMB2 whole entry, looked up): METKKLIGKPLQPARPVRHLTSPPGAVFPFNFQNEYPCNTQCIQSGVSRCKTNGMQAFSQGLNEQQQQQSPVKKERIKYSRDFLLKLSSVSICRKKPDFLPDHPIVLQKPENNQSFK
inactive: [1] -0.006 | [3] -0.185 | [5] 0.028 | [6] -0.003 | [10] -0.013 | [11] -0.004 | [12] 0.06 | [13] 0.047 | [14] -0.05 | [15] 0.006 | [16] 0.052 | [17] 0.022

CDKL5 (UniProt O76039)
Sequence of UniProt O76039 (O76039 whole entry, looked up): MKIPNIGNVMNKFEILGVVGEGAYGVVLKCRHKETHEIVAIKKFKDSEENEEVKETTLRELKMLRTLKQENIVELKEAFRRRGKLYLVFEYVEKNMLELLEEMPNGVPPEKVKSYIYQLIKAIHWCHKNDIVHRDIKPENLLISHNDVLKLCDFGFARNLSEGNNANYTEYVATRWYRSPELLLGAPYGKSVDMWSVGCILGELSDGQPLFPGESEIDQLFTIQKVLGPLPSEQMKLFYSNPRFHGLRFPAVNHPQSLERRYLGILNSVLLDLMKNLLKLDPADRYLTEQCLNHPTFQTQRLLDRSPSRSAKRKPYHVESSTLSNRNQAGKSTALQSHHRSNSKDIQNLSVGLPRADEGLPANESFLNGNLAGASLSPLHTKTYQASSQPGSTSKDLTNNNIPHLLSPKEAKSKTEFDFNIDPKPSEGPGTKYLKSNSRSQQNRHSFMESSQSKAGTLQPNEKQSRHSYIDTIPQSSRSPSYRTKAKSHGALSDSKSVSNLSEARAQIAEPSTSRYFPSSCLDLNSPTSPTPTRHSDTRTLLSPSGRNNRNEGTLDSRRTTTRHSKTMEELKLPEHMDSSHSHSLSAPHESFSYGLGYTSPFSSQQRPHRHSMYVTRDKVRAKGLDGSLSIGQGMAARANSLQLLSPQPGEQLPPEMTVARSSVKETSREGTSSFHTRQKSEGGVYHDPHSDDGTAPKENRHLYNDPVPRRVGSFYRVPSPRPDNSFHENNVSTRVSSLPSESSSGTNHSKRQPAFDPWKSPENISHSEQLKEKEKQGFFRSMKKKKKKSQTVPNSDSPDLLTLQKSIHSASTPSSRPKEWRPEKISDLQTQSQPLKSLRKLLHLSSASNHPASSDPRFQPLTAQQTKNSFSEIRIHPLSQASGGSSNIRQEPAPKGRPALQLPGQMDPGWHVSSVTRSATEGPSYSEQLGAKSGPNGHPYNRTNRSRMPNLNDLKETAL
inactive: [2] -0.216 | [4] -0.08 | [7] 0.339 | [8] 0.423 | [9] 0.085 | [18] 0.088 | [15] -0.351 | [16] 0.111 | [20] -0.019

ATG4D (UniProt Q86TL0)
inactive: [5] 0.072 | [6] 0.049 | [8] 0.047 | [9] -0.074 | [10] -0.142 | [11] -0.086 | [12] 0.049 | [13] 0.074 | [15] 0.319 | [16] -0.096 | [17] -0.052

CDAN1 (UniProt H3BPZ6)
inactive: [16] -0.172

CEP57L1 (UniProt Q8IYX8)
Sequence of UniProt Q8IYX8 (Q8IYX8 whole entry, looked up): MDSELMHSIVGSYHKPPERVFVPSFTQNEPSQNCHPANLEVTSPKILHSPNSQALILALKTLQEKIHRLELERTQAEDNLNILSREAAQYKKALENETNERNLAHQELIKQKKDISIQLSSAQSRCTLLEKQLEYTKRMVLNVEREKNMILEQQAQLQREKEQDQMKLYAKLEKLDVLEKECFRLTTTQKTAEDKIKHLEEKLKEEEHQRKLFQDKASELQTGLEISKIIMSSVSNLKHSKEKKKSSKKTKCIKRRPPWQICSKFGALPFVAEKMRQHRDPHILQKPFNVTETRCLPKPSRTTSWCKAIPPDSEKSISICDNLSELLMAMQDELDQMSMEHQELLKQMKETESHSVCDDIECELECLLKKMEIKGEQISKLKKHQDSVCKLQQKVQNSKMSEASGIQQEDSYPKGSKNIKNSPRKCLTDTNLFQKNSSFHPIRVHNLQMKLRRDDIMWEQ
inactive: [1] -0.064 | [3] 0.118 | [5] -0.021 | [6] -0.041 | [8] -0.013 | [9] 0.101 | [10] 0.35 | [11] -0.039 | [12] 0.171 | [13] -0.272 | [14] -0.049 | [19] 0.11 | [15] -0.191 | [16] -0.037 | [17] -0.044

CASP7 isoform 3 (UniProt P55210)
Sequence of UniProt P55210 (P55210 whole entry, looked up): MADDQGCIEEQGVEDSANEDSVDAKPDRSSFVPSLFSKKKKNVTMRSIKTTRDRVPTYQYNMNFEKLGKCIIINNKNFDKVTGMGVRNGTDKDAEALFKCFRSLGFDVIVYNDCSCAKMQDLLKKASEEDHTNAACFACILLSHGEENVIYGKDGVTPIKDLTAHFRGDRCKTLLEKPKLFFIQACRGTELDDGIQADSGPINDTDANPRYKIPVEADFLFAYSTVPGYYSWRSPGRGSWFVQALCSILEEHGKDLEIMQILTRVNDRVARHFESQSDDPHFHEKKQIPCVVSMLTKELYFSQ
inactive: [1] 0.104 | [3] 0.008 | [5] -0.086 | [6] 0.019 | [8] -0.013 | [9] 0.098 | [10] 0.241 | [11] 0 | [18] 0.125 | [12] -0.118 | [13] -0.012 | [14] -0.123 | [19] -0.029 | [15] -0.161 | [16] 0.043 | [17] -0.124 | [20] -0.052

ATXN2 (UniProt F8WB06)
inactive: [15] 0.187

BICRA (UniProt Q9NZM4)
Sequence of UniProt Q9NZM4 (Q9NZM4 whole entry, looked up): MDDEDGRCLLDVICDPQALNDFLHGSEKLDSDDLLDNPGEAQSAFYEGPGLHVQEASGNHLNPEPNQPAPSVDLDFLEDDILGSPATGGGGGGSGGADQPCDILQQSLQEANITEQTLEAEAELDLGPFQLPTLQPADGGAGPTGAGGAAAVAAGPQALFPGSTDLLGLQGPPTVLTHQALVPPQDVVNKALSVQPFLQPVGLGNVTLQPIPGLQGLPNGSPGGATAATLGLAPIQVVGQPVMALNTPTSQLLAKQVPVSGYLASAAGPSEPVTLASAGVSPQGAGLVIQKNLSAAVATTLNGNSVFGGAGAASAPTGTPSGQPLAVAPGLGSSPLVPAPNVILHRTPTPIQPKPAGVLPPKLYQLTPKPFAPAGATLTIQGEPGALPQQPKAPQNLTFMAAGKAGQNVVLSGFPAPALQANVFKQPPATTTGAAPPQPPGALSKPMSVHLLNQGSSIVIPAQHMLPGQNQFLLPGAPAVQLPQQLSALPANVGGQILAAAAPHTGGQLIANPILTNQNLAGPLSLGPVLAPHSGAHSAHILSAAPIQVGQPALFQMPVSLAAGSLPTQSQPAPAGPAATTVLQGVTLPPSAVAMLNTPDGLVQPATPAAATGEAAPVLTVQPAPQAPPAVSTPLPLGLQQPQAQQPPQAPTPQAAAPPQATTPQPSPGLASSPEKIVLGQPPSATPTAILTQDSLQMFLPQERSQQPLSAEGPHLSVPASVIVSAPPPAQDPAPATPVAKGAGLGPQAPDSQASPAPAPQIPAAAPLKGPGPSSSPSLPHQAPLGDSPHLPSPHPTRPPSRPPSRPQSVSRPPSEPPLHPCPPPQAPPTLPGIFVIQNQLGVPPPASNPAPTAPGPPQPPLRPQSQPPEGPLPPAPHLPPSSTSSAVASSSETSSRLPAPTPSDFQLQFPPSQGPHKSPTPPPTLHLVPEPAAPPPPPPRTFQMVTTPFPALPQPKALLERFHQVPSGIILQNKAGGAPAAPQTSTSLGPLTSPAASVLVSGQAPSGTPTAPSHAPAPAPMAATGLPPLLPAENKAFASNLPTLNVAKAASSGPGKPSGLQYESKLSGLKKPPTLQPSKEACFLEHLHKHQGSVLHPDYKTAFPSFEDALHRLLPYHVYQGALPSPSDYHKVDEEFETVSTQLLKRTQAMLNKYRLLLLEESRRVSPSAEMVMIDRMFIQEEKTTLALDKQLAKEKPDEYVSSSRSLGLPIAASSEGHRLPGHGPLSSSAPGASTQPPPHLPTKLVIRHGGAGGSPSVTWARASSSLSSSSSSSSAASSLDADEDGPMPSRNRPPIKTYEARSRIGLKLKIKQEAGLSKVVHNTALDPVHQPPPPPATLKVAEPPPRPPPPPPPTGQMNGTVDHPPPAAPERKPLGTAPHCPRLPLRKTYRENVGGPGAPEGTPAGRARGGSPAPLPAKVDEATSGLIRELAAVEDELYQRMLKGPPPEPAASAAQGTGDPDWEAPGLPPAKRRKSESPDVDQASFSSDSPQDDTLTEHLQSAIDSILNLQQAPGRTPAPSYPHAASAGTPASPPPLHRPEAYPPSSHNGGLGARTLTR
inactive: [1] 0.204 | [3] 0.231 | [5] 0.12 | [6] 0.065 | [10] 0.115 | [11] -0.053 | [18] -0.093 | [12] -0.138 | [13] -0.271 | [14] 0.102 | [15] -0.168 | [16] -0.012 | [17] -0.003 | [20] -0.156

CDC25A (UniProt P30304)
inactive: [1] 0.016 | [3] 0.085 | [6] 0 | [10] 0.052 | [18] -0.009 | [12] 0.014 | [13] -0.044 | [14] 0.019 | [19] -0.017 | [15] 0.012 | [16] 0.087 | [17] 0.015 | [20] 0.002

CAD (UniProt H7BZB3)
inactive: [1] 0.126 | [2] -0.127 | [3] -0.28 | [4] -0.069 | [7] -0.034 | [8] -0.035 | [9] -0.007 | [14] -0.073

CEP295 isoform 3 (UniProt Q9C0D2)
inactive: [1] -0.063 | [3] -0.02 | [5] 0.051 | [6] -0.092 | [8] 0.015 | [9] 0.111 | [10] -0.143 | [11] -0.182 | [18] -0.048 | [12] 0.005 | [13] 0.009 | [14] -0.019 | [19] 0.02 | [16] 0.041 | [17] 0 | [20] 0.053

CCAR2 (UniProt G3V119)
inactive: [18] 0.017 | [20] -0.047

CEP128 (UniProt Q6ZU80)
inactive: [2] -0.069 | [4] 0 | [5] -0.234 | [6] 0.236 | [7] -0.102 | [8] -0.138 | [9] -0.015 | [10] -0.212 | [11] 0.166 | [12] -0.06 | [13] -0.001 | [15] 0.078 | [17] -0.03

CHD9 (UniProt Q3L8U1)
inactive: [1] -0.046 | [2] 0.169 | [3] -0.167 | [4] 0.191 | [6] 0.043 | [7] -0.059 | [10] 0.016 | [12] -0.117 | [13] -0.147 | [14] -0.074 | [19] 0.212 | [15] 0.038 | [16] -0.031 | [17] -0.023

CAPNS1 (UniProt U3KPR7)
inactive: [5] -0.105 | [11] 0.034 | [18] -0.007 | [19] 0.155 | [20] 0.099

B3GALT6 (UniProt Q96L58)
Sequence of UniProt Q96L58 (Q96L58 whole entry, looked up): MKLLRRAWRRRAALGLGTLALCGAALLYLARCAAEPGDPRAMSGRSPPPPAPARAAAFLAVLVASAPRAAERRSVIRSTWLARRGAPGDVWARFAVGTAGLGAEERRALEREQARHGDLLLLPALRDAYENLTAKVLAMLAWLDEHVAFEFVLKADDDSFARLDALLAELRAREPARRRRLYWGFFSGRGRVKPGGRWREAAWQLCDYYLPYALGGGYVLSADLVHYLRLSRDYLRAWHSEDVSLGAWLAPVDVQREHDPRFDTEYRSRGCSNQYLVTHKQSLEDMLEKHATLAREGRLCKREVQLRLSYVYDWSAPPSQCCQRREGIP
inactive: [1] 0.074 | [3] -0.04 | [5] 0.022 | [6] -0.028 | [10] -0.049 | [11] -0.025 | [12] 0.065 | [13] 0.23 | [14] -0.025 | [15] -0.112 | [16] -0.168 | [17] -0.046

CANX (UniProt D6RHJ3)
inactive: [2] -0.321 | [4] 0.031 | [7] -0.022 | [18] -0.013 | [19] 0.021 | [20] -0.008

BRAF, A0A2R8Y8E0
inactive: [2] -0.005 | [4] 0.001 | [7] 0.119 | [8] 0.067 | [9] -0.045

CAPNS1 (UniProt K7ES78)
inactive: [1] 0.193 | [2] -0.23 | [3] 0.019 | [4] -0.275 | [6] -0.048 | [7] 0.047 | [10] -0.09 | [18] 0.028 | [12] 0.061 | [13] -0.196 | [14] -0.101 | [15] 0.025 | [16] 0.148 | [17] -0.105 | [20] -0.075

BUD13 (UniProt Q9BRD0)
inactive: [1] -0.04 | [3] -0.02 | [5] 0.054 | [6] 0.054 | [8] -0.046 | [9] -0.162 | [10] -0.066 | [11] 0.07 | [12] 0.033 | [13] 0.034 | [14] -0.051 | [19] -0.051 | [15] -0.219 | [16] 0.013 | [17] -0.013
